Data taken from the supplement of paper PMC10127200.
Counter-ions that a name gives are not always drawn.

What was measured:
Assay in all cases: Euclidean distance of Cell Painting phenotypic profile (signed KS, 77 features) to DMSO centroid (dimensionless distance); 5 or 10 uM (library dependent); higher = stronger phenotypic change vs DMSO (phenoactivity)
Conditions in all cases: 48 h
786-O = tested on: 786-O
How it was run: (§1)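 Harmony extracted 77 features from 20X confocal images (9 fields/well) of stained cells, scoring each as a signed Kolmogorov-Smirnov statistic against same-plate vehicle wells. The cells, five cancer lines and a healthy fibroblast line, had received library compounds for 48 h at 10 or 5 uM depending on library, with 0.1% DMSO final. Phenoactivity is the Euclidean distance from each plate-position-corrected, correlation-weighted, top-dose replicate-averaged profile to the median vehicle profile.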

A549 = tested on: A549
How it was run: as §1

DU145 = tested on: DU145
How it was run: as §1

FB = tested on: FB
How it was run: as §1

HEPG2 = tested on: HEPG2
How it was run: as §1

OVCAR4 = tested on: OVCAR4
How it was run: as §1

SMILES | Euclidean distance (786-O) | Euclidean distance (A549) | Euclidean distance (DU145) | Euclidean distance (FB) | Euclidean distance (HEPG2) | Euclidean distance (OVCAR4)
CO/N=C(\C(=O)N[C@@H]1C(=O)N2C(C(=O)O)=C(CSc3nc(C)c(CC(=O)O)s3)CS[C@H]12)c1csc(N)n1 [Cefodizime Sodium] | 0.755 | 1.08 | 1.48 | 0.804 | 0.792 | 0.754
C[C@H]1O[C@@H](O[C@H]2CC[C@@]3(C)[C@@H](CC[C@]4(C)[C@@H]3C=C[C@]35OC[C@@]6(CCC(C)(C)C[C@H]63)[C@H](O)C[C@]54C)[C@]2(C)CO)[C@H](O)[C@@H](O[C@@H]2O[C@H](CO)[C@@H](O)[C@H](O)[C@H]2O)[C@H]1O [Saikosaponin D] | 2.45 | 2.4 | 5.79 | 1.95 | 4.11 | 2.92
N[C@@H](CCC(=O)O)C(=O)O [(S)-Glutamic acid] | 1.39 | 0.982 | 1.47 | 0.799 | 0.834 | 1.57
O=[N+]([O-])c1cn2c(n1)OC[C@@H](OCc1ccc(OC(F)(F)F)cc1)C2 | 1.49 | 1.06 | 0.837 | 1.12 | 0.872 | 1.03
O=S(=O)(c1ccccc1)N(CC(F)(F)F)c1ccc(C(O)(C(F)(F)F)C(F)(F)F)cc1 | 1.13 | 1.85 | 1.07 | 1.62 | 2.12 | 1.43
CN1C(=O)C(C)(C)Oc2c(-c3cn(C)c(=O)c4[nH]ccc34)cc(S(C)(=O)=O)cc21 | 4.28 | 2.7 | 2.87 | 3.94 | 2.29 | 2.42
COc1cc(Br)c(Nc2nc(-c3c(C)nc4ncccn34)cs2)c(Br)c1 | 3.62 | 2.67 | 2.18 | 2.66 | 4.16 | 1.63
O=c1ncn2nc(Sc3ccc(F)cc3F)ccc2c1-c1c(Cl)cccc1Cl | 1.78 | 0.873 | 1.38 | 1.63 | 1.25 | 1.55
O=C(O)CCCC[C@@H]1SC[C@@H]2NC(=O)N[C@@H]21 [Biotin (Vitamin B7)] | 0.776 | 0.871 | 0.982 | 0.902 | 0.533 | 1.23
Cc1ccc(S(=O)(=O)NC(=O)NN2CC3CCCC3C2)cc1 (stereo not drawn) [Gliclazide] | 1.36 | 0.771 | 1.24 | 1.14 | 1.07 | 1.65
Cc1cccc(CN2CCN(C(c3ccccc3)c3ccc(Cl)cc3)CC2)c1 (stereo not drawn) [Meclizine 2HCl] | 1.66 | 1.27 | 0.732 | 1.06 | 0.511 | 1.51
CCOC(=O)N1CCC(=C2c3ccc(Cl)cc3CCc3cccnc32)CC1 [Loratadine] | 1.17 | 1.34 | 0.839 | 1.05 | 1.48 | 1.1
Cc1cnc(C(=O)O)c[n+]1[O-] [Acipimox] | 1.86 | 0.99 | 0.959 | 0.682 | 1.59 | 0.964
CC(C)Cc1ccc(C(C)C(=O)O)cc1 (stereo not drawn) [Ibuprofen Lysine] | 1.27 | 0.944 | 1.68 | 0.93 | 1.17 | 1.07
COc1ccccc1O [Guaiacol] | 0.884 | 0.854 | 0.891 | 1.19 | 0.511 | 1.43
C[C@@H](O)[C@@H]1NC(=O)[C@H](CCCCN)NC(=O)[C@@H](Cc2c[nH]c3ccccc23)NC(=O)[C@H](Cc2ccccc2)NC(=O)[C@@H](NC(=O)[C@H](N)Cc2ccccc2)CSSC[C@@H](C(=O)N[C@H](CO)[C@@H](C)O)NC1=O [Octreotide Acetate] | 1.6 | 1.39 | 1.08 | 0.734 | 0.782 | 1.45
OC[C@H]1O[C@@H](Oc2ccc(O)cc2)[C@H](O)[C@@H](O)[C@@H]1O [Arbutin] | 1.12 | 0.916 | 2.06 | 0.914 | 0.919 | 1.73
CC(C)(C)c1cc(C(C)(C)C)c(NC(=O)c2c[nH]c3ccccc3c2=O)cc1O [Ivacaftor (VX-770)] | 2.11 | 2.23 | 1.21 | 0.989 | 1.96 | 1.56
CCC(CC)(NC(=O)C(C)C)C(=O)N[C@@H](CCCN=C(N)N)C(=O)NC1(C(=O)NC(c2ccc(F)cc2)c2ccc(F)cc2)CCCC1 | 0.761 | 0.796 | 1.14 | 0.736 | 0.712 | 0.893
CC(C)(C)CC(C)(C)c1ccc(OCCOCC[N+](C)(C)Cc2ccccc2)cc1 [Benzethonium Chloride] | 3.02 | 2.7 | 2.15 | 1.82 | 2.43 | 2.37
CC(=O)[C@@]1(O)CC[C@H]2[C@@H]3C[C@H](C)C4=CC(=O)C=C[C@]4(C)[C@@]3(F)[C@@H](O)C[C@@]21C [Fluorometholone] | 0.819 | 2.59 | 1.54 | 1.73 | 1.04 | 1.8
O=c1c(O)c(-c2ccc(O)cc2)oc2cc(O)cc(O)c12 [Kaempferol] | 1.49 | 0.589 | 0.883 | 1.36 | 0.783 | 1.45
COc1ccc(NC(=O)c2ccc(C(=N)N(C)C)cc2)c(C(=O)Nc2ccc(Cl)cn2)c1 [Betrixaban] | 1.22 | 0.664 | 0.647 | 0.875 | 0.841 | 0.904
OCc1c[nH]c2ccccc12 [Indole-3-carbinol] | 1.05 | 1.17 | 0.838 | 0.767 | 0.598 | 1.05

SMILES | Euclidean distance (786-O) | Euclidean distance (A549) | Euclidean distance (DU145) | Euclidean distance (FB) | Euclidean distance (HEPG2) | Euclidean distance (OVCAR4)
CCN1CCN(Cc2ccc(-c3cc4c(N[C@H](C)c5ccccc5)ncnc4[nH]3)cc2)CC1 | 2.34 | 3.77 | 1.92 | 2.96 | 1.73 | 1.02
COc1ccc2[nH]c([S+]([O-])Cc3ncc(C)c(OC)c3C)nc2c1 (stereo not drawn) [Omeprazole] | 3.37 | 2.83 | 3.32 | 3.97 | 4.04 | 2.98
C[C@@H]1O[C@@H](Oc2c(-c3ccc(O)c(O)c3)oc3cc(O)cc(O)c3c2=O)[C@H](O)[C@H](O)[C@H]1O [Quercitrin] | 1.05 | 1.14 | 0.64 | 1.09 | 0.738 | 0.915
Nc1c(CC(=O)O)cccc1C(=O)c1ccccc1 [Amfenac Sodium Monohydrate] | 1.3 | 0.843 | 0.909 | 1.46 | 0.424 | 1.11
CC(C)(C(=O)O)c1ccc(C(O)CCCN2CCC(C(O)(c3ccccc3)c3ccccc3)CC2)cc1 (stereo not drawn) [Fexofenadine HCl] | 1.52 | 0.838 | 0.779 | 0.629 | 0.305 | 1.91
CNC(=O)c1ccc(N2C(=S)N(c3cnc(C#N)c(C(F)(F)F)c3)C(=O)C23CCC3)cc1F | 1.4 | 1.24 | 0.954 | 0.828 | 1.01 | 1.16
CC[C@@]1(O)C(=O)OCc2c1cc1n(c2=O)Cc2cc3cc(O)ccc3nc2-1 [Hydroxy Camptothecine] | 3.83 | 4.01 | 3.99 | 3.74 | 3.55 | 2.89
COC(=O)[C@@H]1CC2=CC(=O)CC[C@]2(C)[C@@]23O[C@@H]2C[C@@]2(C)[C@@H](CC[C@@]24CCC(=O)O4)[C@H]13 [Eplerenone] | 1.18 | 0.666 | 0.81 | 0.974 | 1.38 | 0.746
CC[C@H]1OC(=O)[C@H](C)[C@@H](O[C@H]2C[C@@](C)(OC)[C@@H](O)[C@H](C)O2)[C@H](C)[C@@H](O[C@@H]2O[C@H](C)C[C@H](N(C)C)[C@H]2O)[C@](C)(O)C[C@@H](C)C(=O)[C@H](C)[C@@H](O)[C@]1(C)O [Erythromycin] | 1.41 | 1.02 | 1.69 | 1.16 | 3.29 | 1.43
O=C(O)c1ccccc1O [Salicylic acid] | 0.877 | 0.32 | 0.898 | 0.648 | 0.308 | 1.08
CC(C)NCC(O)c1ccc(NS(C)(=O)=O)cc1 (stereo not drawn) [Sotalol] | 1.21 | 0.865 | 0.768 | 0.911 | 0.602 | 1.02
CCC(=O)NC[C@@H]1C[C@H]1c1cccc2c1CCO2 [Tasimelteon] | 1.21 | 1.04 | 0.924 | 1.26 | 0.397 | 1.28
CC(C)NCC(O)c1ccc(O)c(O)c1 (stereo not drawn) [Isoprenaline HCl] | 1.55 | 1.42 | 1.07 | 1.04 | 0.596 | 1.2
CC(C)c1c(C(=O)Nc2ccccc2)c(-c2ccccc2)c(-c2ccc(F)cc2)n1CC[C@@H](O)C[C@@H](O)CC(=O)O [atorvastatin] | 1.57 | 1.35 | 3.44 | 3.29 | 0.836 | 1.24
C[C@H](N[C@@H](CCc1ccccc1)C(=O)O)C(=O)N1CCC[C@H]1C(=O)O [Enalaprilat Dihydrate] | 1.22 | 1.17 | 0.803 | 0.927 | 0.793 | 1
Cn1nnc(-c2ccc(-c3ccc(N4C[C@H](CO)OC4=O)cc3F)cn2)n1 [Tedizolid] | 1.38 | 1.13 | 0.583 | 0.908 | 1 | 1.01
CCc1ccc(CCOc2ccc(CC3SC(=O)NC3=O)cc2)nc1 (stereo not drawn) [Pioglitazone] | 0.465 | 0.586 | 0.944 | 0.666 | 0.336 | 0.891
c1cc(-c2cnn3cc(-c4ccc(N5CCNCC5)cc4)cnc23)c2cccnc2c1 | 5.15 | 5.05 | 4.45 | 6.55 | 5.9 | 6.68
CC(C)C(=O)Oc1ccc(CO)cc1[C@H](CCN(C(C)C)C(C)C)c1ccccc1 [Fesoterodine Fumarate] | 0.902 | 1.2 | 1.33 | 0.688 | 1.16 | 1.69
COc1cc2ncnc(Nc3ccc(O)c(Br)c3)c2cc1OC | 1.36 | 1.35 | 1.92 | 1.7 | 1.64 | 0.933
O=C(Nc1ncc(SCCN2CCCC2)s1)[C@]1(c2ccc(S(=O)(=O)C3CC3)cc2)C[C@H]1C1CCCCC1 | 5.07 | 2.38 | 3.02 | 3.03 | 3.45 | 1.44
CC(C)(C)NC[C@H](O)c1ccc(O)c(CO)c1 [levalbuterol tartrate] | 0.685 | 0.326 | 0.582 | 0.969 | 0.566 | 0.907
Cc1cccc(-c2[nH]c(C(C)(C)C)nc2-c2ccc3c(c2)OCO3)n1 | 1.83 | 1.76 | 0.978 | 2.17 | 1.99 | 1.62
Cc1nc(C)c(C)nc1C [Ligustrazine hydrochloride] | 0.557 | 0.605 | 0.684 | 0.693 | 0.523 | 0.693
